From PubChem BioAssay
CHX counter = counter-screen for Shiga toxin inhibitors: cycloheximide protein synthesis inhibition; cell reporter, cycloheximide protein synthesis inhibition counterscreen; max response, %; hit rate 12% among 300,000; in the data active means max response mostly above about 13%, no sharp cut-off; inactive means mostly below about 14%; further: read at 38.3 µM for the half of the compounds with a filed dose; 0% is about no effect
LmPK inhibitor = LmPK (Leishmania mexicana) enzyme inhibition; purified LmPK, Kinase-Glo ATP luminescence, 1 h; Potency, µM (highest dose often 57.5 µM), without a hit: at the top dose activity change, negative = inhibition, actives largely listed as inhibitors; AID 1721; hit rate 0.37% among 290,000; Q27686; further: potency means the concentration at half of the fitted maximal effect; on the % scale 0 is the no-effect control and ±100 the full control effect
Target sequence (Q27686 whole entry, looked up): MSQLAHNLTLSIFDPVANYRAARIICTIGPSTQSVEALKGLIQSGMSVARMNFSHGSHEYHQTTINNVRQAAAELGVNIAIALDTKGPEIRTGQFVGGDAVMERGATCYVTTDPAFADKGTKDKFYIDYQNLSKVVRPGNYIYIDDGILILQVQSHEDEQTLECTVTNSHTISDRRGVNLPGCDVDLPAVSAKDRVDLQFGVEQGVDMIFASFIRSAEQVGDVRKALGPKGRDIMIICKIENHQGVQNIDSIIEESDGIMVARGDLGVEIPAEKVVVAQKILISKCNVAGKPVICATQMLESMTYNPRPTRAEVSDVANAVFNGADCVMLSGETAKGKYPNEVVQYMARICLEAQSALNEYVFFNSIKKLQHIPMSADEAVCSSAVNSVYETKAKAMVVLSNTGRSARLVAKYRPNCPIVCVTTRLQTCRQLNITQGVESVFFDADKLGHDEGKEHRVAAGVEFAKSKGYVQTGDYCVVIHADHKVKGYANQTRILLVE
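Screened at intermediate enzyme activity to detect both inhibitors and activators: LmPK at 0.1 nM, with a 0.5 nM enzyme column as activation reference. PEP 0.5 mM, ADP 0.1 mM; ATP detected by luminescence after 1 h.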
RE007 growth inh = less growth of the S. pombe RE007 Vpr strain; Potency, µM (top dose mostly 92.2 µM), without a hit: at the highest dose activity change, negative = less growth, hits mostly inhibitors; AID 651644; S. pombe RE007 Vpr strain, BacTiter-Glo ATP luminescence, 24 h; hit rate 0.21% among 360,000; active means well fitted falling curve with a large enough effect; inconclusive means small, poorly fitted or top-dose-only effect; inactive means no such curve, though single readings can be large or run the other way; further: potency means the concentration at half of the fitted maximal effect; on the % scale 0 is the no-effect control and ±100 the full control effect; nearly all actives have a fitted effect of over 50% in size
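Fission yeast RE007 carrying one integrated HIV-1 vpr copy, seeded at OD 0.01 in PMG+AL medium with 23 nL pinned compound. Grown 24 h at 30 degrees; viability read by BacTiter-Glo luminescence after 5 min.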
Shiga toxin inh = inhibitors of Shiga toxin in Vero cells | Vero cells, Shiga toxin protein synthesis inhibition reporter | inhibition, % at 38.7 µM | hit rate 9.2% among 290,000; in the data active means inhibition mostly above about 28%, no sharp cut-off; inactive means mostly below about 43%; further: 0% is about no effect
FBPA Giardia inh = blocks Giardia fructose-bisphosphate aldolase activity | purified Giardia FBPA | A8B2U2 | Potency, µM (doses to about 59.6 µM), without a hit: at the highest dose activity, negative = inhibition, actives largely listed as inhibitors | hit rate 0.71% among 290,000; further: potency means the concentration at half of the fitted maximal effect; on the % scale 0 is the no-effect control and ±100 the full control effect; nearly all actives have a fitted effect of over 55% in size
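40 nM FBPA preincubated 10 min at RT with compound (up to 57.5 uM final), then substrate plus GAPDH/TPI/NAD/arsenate coupling and diaphorase/resazurin added. Fluorescence read after 20 min at RT, 525/598 nm.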
TbPYK inhibitor = T. brucei pyruvate kinase inhibition; AID 624173; Potency, µM (highest dose often 76.8 µM), inactives show at the highest dose activity, negative = inhibition, most hits filed as inhibitors; TbPYK enzyme, Kinase-Glo Plus ATP luminescence, 45 min; hit rate 0.12% among 410,000; further: potency means the concentration at half of the fitted maximal effect; on the % scale 0 is the no-effect control and ±100 the full control effect; nearly all actives have a fitted effect of over 50% in size
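ADP (130 uM final) triggers the TbPYK reaction after compound addition; incubation is 45 min at room temperature. Kinase-Glo Plus is then added and luminescence imaged. Normalized data are fitted to concentration-effect curves.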
The depositor's hits bear a star; i = inactive; u = inconclusive; x = no result shown; + = active, no number; [ ] = another dose, or the depositor's remark. Only a selection was taken, and hits are over-represented in it overall. Unless noted, the call rests on the fitted dose curve; in most records, active means well fitted curve in the direction sought with a large enough effect; inconclusive means small, poorly fitted or top-dose-only effect, or another doubt; inactive means no such curve, though single readings can be large; an effect the other way counts as inactive or inconclusive.

SMILES	CHX counter	LmPK inhibitor	RE007 growth inh	Shiga toxin inh	FBPA Giardia inh	TbPYK inhibitor
O=C(N/N=C/c1ccc(OC(=O)c2ccccc2Br)cc1)c1ccccn1	-3.5	-12.9%	-14.6%	-16.1	x	-4.0%
CC1CCN(C2=C(NS(=O)(=O)c3ccc(Cl)cc3)C(=O)c3ccccc3C2=O)CC1	22.5*	-11.1%	-14.2%	84.6*	u	-6.1%
Cn1c2ccccc2c2nnc(NN)nc21	-1.4	-14.5%	8.1%	24.8	-13.1%	-11.6%
Clc1ccc(-c2nnsc2SCc2ccccc2)cc1	43.7*	-3.1%	-20.7%	49.4*	-7.1%	-2.7%
O=C(CSc1ncc(-c2ccccc2)[nH]1)Nc1cccc(O)c1	11.6*	11.8%	2.9%	34.1	-6.2%	0.3%
COc1ccc(NC(=O)C2CCCN(c3ncnc4c3nc3n4CCCCC3)C2)c(OC)c1 (stereo unspecified)	x	x	x	x	x	7.3%
Cc1c(Cl)cccc1NC(=O)CN1C(=O)CCn2nc(-c3cccn3C)cc21	x	x	x	x	x	-1.3%
COc1ccc(-c2cc(C(=O)NC(C)C)no2)cc1	26.6	-6.3%	-9.9%	58.5*	-0.5%	0.2%
COc1ccc(CC(=O)NNC(=O)c2cccs2)cc1	5.7	-4.2%	15.1%	5.0	6.5%	9.3%
Cc1cc(C)cc(-n2ccn3c(CC(C)(C)CC(=O)O)nnc3c2=O)c1	x	x	x	x	x	3.3%
O=C(Nc1ccc(Cl)c(Cl)c1)Nc1ccc([N+](=O)[O-])cn1	10.1	1.4%	1.9%	9.5	-3.0%	2.1%
C/C(=N\NC(=O)c1c(Br)c(C)nn1C)c1ccc(NC(=O)c2ccoc2C)cc1	43.6*	-9.1%	-4.9%	39.7*	2.3%	0.0%
COc1ccc2nc(NC(=O)C34CC5CC(CC(NC(C)=O)(C5)C3)C4)sc2c1	49.0*	-7.4%	17.6%	44.8*	x	-1.7%
COc1ccc(Cn2ccnc2SCC(=O)Nc2cc(C(F)(F)F)ccc2Cl)cc1	x	x	x	x	x	-2.1%
O=C(O)c1cccc(N/N=C/c2ccc(F)c(F)c2)c1	94.7*	0.4%	5.3%	+	-0.6%	-1.7%
CC(C)C(NC(=O)c1c(F)cccc1F)C(=O)NCCc1ccc(S(N)(=O)=O)cc1 (stereo unspecified)	-4.7	0.9%	-10.7%	-4.8	9.0%	-6.2%
O=C(CC1COc2ccccc2O1)NCCc1ccccc1 (stereo unspecified)	51.7*	3.7%	-6.0%	64.0*	x	-4.7%
COc1cccc(-c2cccc(NC(=O)C3CCN(Cc4nccs4)CC3)c2)c1	1.2	-5.9%	-9.6%	-2.4	x	1.4%
CCCCC(=O)Nc1ccc(C(=O)N2CCCC(C(=O)OCC)C2)cc1 (stereo unspecified)	19.8*	5.1%	10.0%	12.9	6.5%	-19.8%
COc1ccc(NC(=O)c2cc3ccccc3o/c2=N\NS(=O)(=O)c2ccc(C)cc2)cc1	47.5*	-3.2%	3.5%	99.5*	u	-21.6%
Cc1ccc(C)c(NC(=O)C[n+]2ccccc2)c1	1.8	1.2%	9.4%	-3.0	-10.6%	1.0%
FC(F)(F)c1nnc2c(Sc3ccccc3)nc3ccccc3n12	28.2*	2.3%	-11.6%	-26.1	16.5%	1.5%
Cc1ccc(C(=O)O)cc1NC(=O)CSc1ncnc2sc3c(c12)CCC3	-3.4	8.8%	2.5%	13.2	14.8%	0.7%
O=C(Oc1ccc(/C=N/NC(=O)c2ccccc2F)cc1)c1ccccc1	27.5*	-2.3%	3.4%	83.2*	-7.1%	-7.7%
COCCNC(=S)N1CCC(NC(=O)c2ccco2)CC1	-4.5	1.3%	0.8%	-4.1	3.6%	3.3%
O=C(NC1=NCCS1)c1ccc(Cl)c(S(=O)(=O)N2CCCCCC2)c1	18.5*	1.6%	-5.5%	35.5	4.1%	-0.1%
